In PubChem BioAssay (NCATS) one finds Potency and activity, negative = cell killing data, which are given here for eleven compounds.

One experiment has as its system UISO. As to the kind of experiment: qHTS assay to identify novel small-molecules to repurpose for Merkel cell carcinoma treatment (AID 1296009). Also: nearly all actives have a fitted effect of over 60% in size. Conditions: MCC and control cell lines, CellTiter-Glo viability, 72 h; series mostly up to 46 µM. In a few lines: (§1)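 Cells were treated for 72 hr at 37 degree celsius with compounds in 8- or 11-point dose response. Viability was read by CellTiter-Glo luminescence, normalized to no-cell (cytotoxicity) and DMSO controls.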
In general terms: Quantitative high-throughput screening tests each substance at several concentrations.

The next experiment concerns C33A. Nature of the experiment: Primary qHTS to identify gynecologic anti-cancer compounds using libraries of approved drugs and bioactive compounds (AID 1345084). Also: nearly all actives have a fitted effect of over 55% in size. Also: potency is read from the fitted curve at half-maximal effect. The note with it: Gynecologic cancer cell panel viability, ATPlite luminescence, 48 h; series mostly up to 57.5 µM. Summed up:
(§2)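 Cell viability after 48 h drug treatment, ATPlite luminescence readout; five doses.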

The next experiment relates to CAOV3. Described as above. Conditions: Gynecologic cancer cell panel viability, ATPlite luminescence, 48 h; series mostly up to 57.5 µM. Summed up: as §2
On the technique in general: In ATP-based viability assays light output follows the ATP content of the culture.

A further experiment concerns CASKI. The description is as above. The note with it: Gynecologic cancer cell panel viability, ATPlite luminescence, 48 h; series mostly up to 57.5 µM. In a few lines: as §2
The subject of another experiment is Hek293T. The description is as above. The note with it: Gynecologic cancer cell panel viability, ATPlite luminescence, 48 h, control line for the selectivity index; series mostly up to 57.5 µM. Summed up: as §2
The next experiment concerns JEG-3. The experiment is described as above. The note with it: Gynecologic cancer cell panel viability, ATPlite luminescence, 48 h; series mostly up to 57.5 µM. Summed up:
as §2

The subject of another experiment is OV90. Described as above. The note with it: Gynecologic cancer cell panel viability, ATPlite luminescence, 48 h; series mostly up to 57.5 µM. Summed up:
as §2

Experiment [1] is described as follows: Drug repurposing screens with cells derived from glioblastoma tumor samples (AID 1345199). Also: potency is read from the fitted curve at half-maximal effect. As to all read-outs here: nearly all actives have a fitted effect of over 40% in size. Conditions: GBM patient neurospheres viability, ATP luminescence, 48 h; for Potency: tumour line A. Summed up: (§3)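 Four patient lines of CD133+ GBM neurospheres were screened at several concentrations; hits were retested in those lines plus three slower-growing GBM lines, using 48-hour treatment and ATP-based viability.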

The next experiment concerns Es-2. As to the kind of experiment: Primary qHTS to identify gynecologic anti-cancer compounds using libraries of approved drugs and bioactive compounds (AID 1345084). Also: nearly all actives have a fitted effect of over 55% in size. Also: potency is read from the fitted curve at half-maximal effect. Conditions: Gynecologic cancer cell panel viability, ATPlite luminescence, 48 h; series mostly up to 57.5 µM. Summed up: as §2
A further experiment relates to HeLa. The description is as above. Conditions: Gynecologic cancer cell panel viability, ATPlite luminescence, 48 h; series mostly up to 57.5 µM. Summed up: as §2
The test system of a further experiment is PA-1. Described as above. Conditions: Gynecologic cancer cell panel viability, ATPlite luminescence, 48 h; series mostly up to 57.5 µM. Summed up: as §2
Another experiment has as its system SKOV3. The experiment is described as above. The note with it: Gynecologic cancer cell panel viability, ATPlite luminescence, 48 h; series mostly up to 57.5 µM. Summed up:
as §2

The next experiment deals with Tov-21-G. The experiment is described as above. The note with it: Gynecologic cancer cell panel viability, ATPlite luminescence, 48 h; series mostly up to 57.5 µM. In a few lines: as §2
For a further experiment, the system named is Tov112D. The description is as above. Conditions: Gynecologic cancer cell panel viability, ATPlite luminescence, 48 h; series mostly up to 57.5 µM. In a few lines: as §2
For the next experiment, the system named is WaGa. As to the kind of experiment: qHTS assay to identify novel small-molecules to repurpose for Merkel cell carcinoma treatment (AID 1296009). Also: nearly all actives have a fitted effect of over 60% in size. The note with it: MCC and control cell lines, CellTiter-Glo viability, 72 h; series mostly up to 46 µM. In a few lines: as §1
A further experiment has as its system astro. As to the kind of experiment: Drug repurposing screens with cells derived from glioblastoma tumor samples (AID 1345199). Also: nearly all actives have a fitted effect of over 40% in size. Also: potency is read from the fitted curve at half-maximal effect. The note with it: viability, ATP luminescence, 48 h; series mostly up to 45.9 µM. In a few lines: as §3

Molecules are shown by their SMILES. Values joined by “and” are separate entries in the source; they are usually repeats but may differ in a detail not shown here. Identical values can stand only once. Records with an inconclusive call do not appear. Unmarked numbers belong to inactive results. Active and inactive are the calls of the source. Calls follow the shape of the dose curve; as a rule, active = well fitted curve in the direction sought with a large enough effect; inconclusive = small, poorly fitted or top-dose-only effect, or another doubt; inactive = no such curve, though single readings can be large; an effect the other way counts as inactive or inconclusive.
% is scaled to controls: 0 for no effect and ±100 for the full control effect.

Turning to `CCOC(=O)N1CCC(=C2c3ccc(Cl)cc3CCc3cccnc32)CC1`, the Potency result in the experiment with UISO, in the experiment with C33A, in the experiment on CAOV3, in the experiment on CASKI, in the experiment with Hek293T and with JEG-3 was “inactive” throughout. Besides, in the experiment with OV90, the Potency result was “inactive”. For the same compound, the activity, negative = cell killing in experiment [1] (at 45.9 µM (top of the series), tumour line B) was -28.2%; in experiment [1] (at 46.1 µM (top of the series), tumour line C), -20.3%. Moreover, the Potency in experiment [1] is 10 µM (active).
With `CN(C)c1ccc(Nc2nc(N)n(C(=O)c3c(F)cccc3F)n2)cc1`, the Potency result in the experiment on UISO, in the experiment on C33A, in the experiment with CAOV3, with CASKI, in the experiment on Es-2 and in the experiment on Hek293T was “inactive” in each case. In addition, the Potency entry in the experiment with JEG-3, in the experiment on OV90, with PA-1, with SKOV3, with Tov-21-G and in the experiment on Tov112D was “inactive” in each case. In addition, in the experiment on HeLa, the Potency was 12.6 µM (active).
Regarding `CCCS(=O)(=O)Nc1ccc(F)c(C(=O)c2c[nH]c3ncc(Cl)cc23)c1F`, the Potency entry in the experiment with WaGa, in the experiment with C33A, with CAOV3, in the experiment on CASKI, with HeLa and with Hek293T was “inactive” in each case. Besides, the Potency result in the experiment on JEG-3, in the experiment on OV90 and in the experiment on Tov112D was “inactive” throughout.
For the compound `CCc1cncnc1N1CCN(Cc2nc3ccc(C(F)(F)F)cc3[nH]2)CC1`, the Potency result in the experiment with C33A, in the experiment with CAOV3, in the experiment with CASKI, in the experiment on Es-2, in the experiment on HeLa and in the experiment with Hek293T was “inactive” throughout. Also, the Potency result with JEG-3, in the experiment with OV90, in the experiment with PA-1, with Tov-21-G and with Tov112D was “inactive” throughout.
With `Cc1oncc1C(=O)Nc1ccc(C(F)(F)F)cc1`, the Potency in the experiment with CAOV3 was 12.6 µM (active); with CASKI, 31.6 µM (active); in the experiment with Es-2 it was 28.2 µM (active); in the experiment with HeLa, 25.1 µM (active); with Hek293T, 14.1 µM (active); with JEG-3, 25.1 µM (active). The Potency with OV90 is 17.8 µM (active); in the experiment with PA-1 it was 11.2 µM (active); in the experiment with SKOV3, 25.1 µM (active); with Tov-21-G it was 25.1 µM (active); in the experiment on Tov112D it was 20 µM (active); in the experiment with astro, 10 µM (active).
On to `S=C(NCc1ccc2c(c1)OCO2)N1CCN(c2ncnc3c2oc2ccccc23)CC1`, for which the Potency result with HeLa, in the experiment on JEG-3, in the experiment with PA-1, in the experiment with Tov-21-G and with Tov112D was “inactive” throughout.
For `CNC(=O)c1ccccc1Sc1ccc2c(/C=C/c3ccccn3)n[nH]c2c1`, the Potency with CAOV3 was 10 µM (active) and 8.91 µM (active); in the experiment with CASKI, 11.2 µM (active); in the experiment with Es-2 it was 15.8 µM (active) and 17.8 µM (active); in the experiment with HeLa, 3.98 µM (active) and 3.55 µM (active); in the experiment with Hek293T, 10 µM (active) and 12.6 µM (active); in the experiment on OV90 it was 11.2 µM (active). Also, the results for the Potency in the experiment on Tov-21-G, in the experiment on Tov112D and in the experiment on astro were 11.2 µM (active), 8.91 µM (active) and 2 µM (active), respectively.
As for `CC1(C)CNc2cc(NC(=O)c3cccnc3NCc3ccncc3)ccc21`, the Potency result in the experiment with C33A, in the experiment with CAOV3, in the experiment with CASKI, with Es-2, in the experiment with HeLa and with Hek293T was “inactive” throughout. Besides, the Potency result with JEG-3, with PA-1, in the experiment on SKOV3, in the experiment on Tov-21-G and with Tov112D was “inactive” in each case.
Regarding `O=C(O)CCc1ccc(NCc2cccc(Oc3ccccc3)c2)cc1`, the Potency result in the experiment with C33A, in the experiment on CASKI and in the experiment on JEG-3 was “inactive” in each case.
For the compound `CCC(C)(C)C(=O)O[C@H]1C[C@@H](C)C=C2C=C[C@H](C)[C@H](CC[C@@H]3C[C@@H](O)CC(=O)O3)[C@H]21`, the Potency result in the experiment on C33A, with CAOV3, in the experiment on CASKI, in the experiment with JEG-3, in the experiment with PA-1 and in the experiment with SKOV3 was “inactive” in each case. The Potency result with Tov-21-G and in the experiment on Tov112D was “inactive” each time. Besides, the activity, negative = cell killing in experiment [1] (at 20 µM (top of the series), tumour line C) is -22.9%; in experiment [1] (at 21.2 µM (top of the series), tumour line B), -19.9%. The figures for the Potency (in experiment [1]; in the experiment with astro) were 0.891 µM (active) and 3.55 µM (active), respectively.
Take `CCOc1ccn(-c2ccc(F)cc2)c(=O)c1C(=O)Nc1ccc(Oc2ccnc(N)c2Cl)c(F)c1`: the Potency entry with WaGa, in the experiment with C33A, with CASKI, in the experiment with Es-2, in the experiment with Hek293T and in the experiment on JEG-3 was “inactive” throughout. Moreover, the Potency result with OV90, in the experiment with PA-1, with SKOV3, in the experiment with Tov-21-G and with Tov112D was “inactive” in each case.
